Screening results (PubChem BioAssay)
Tau FP inhib = blocks human tau fibril formation measured by polarization | Potency, µM (titrated, usually from 57.7 µM), without a hit: at the top dose activity, negative = inhibition, actives largely listed as inhibitors | AID 1468 | 280,000 tested, 0.39% active | K18 P301L tau heparin fibrillization, Alexa594 FP, 6 h; further: potency means the concentration at half of the fitted maximal effect; nearly all actives have a fitted effect of over 55% in size
Target sequence (P10636 561-689 P618L limits assumed): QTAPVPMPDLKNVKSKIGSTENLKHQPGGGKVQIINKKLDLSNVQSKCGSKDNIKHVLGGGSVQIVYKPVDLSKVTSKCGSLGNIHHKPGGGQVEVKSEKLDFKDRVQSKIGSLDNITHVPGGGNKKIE
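Quantitative HTS format: compounds meet 15 uM recombinant K18 P301L tau and Alexa 594-tau tracer in 100 mM sodium acetate pH 7; 20 uM heparin triggers fibrillization at 37 C over 6 hr; FP gives the signal.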
Tau fluor cs = counter-screen for tau fibril formation inhibitors | tau K18 P301L Alexa594 fluorescence, heparin fibrillization | Potency, µM (titrated, usually from 57.7 µM), without a hit: at the top dose activity change, negative = decrease | 280,000 tested, 0.93% active | AID 1463; further: potency means the concentration at half of the fitted maximal effect; nearly all actives have a fitted effect of over 55% in size
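Human tau K18 P301L (15 uM unlabeled, 0.24 uM Alexa 594-labeled) in 100 mM sodium acetate pH 7 with 20 uM heparin, 6 hr at 37 C. ThT 30 uM added, 1 hr ambient; Alexa 594 FP and total fluorescence read at 555/632 nm.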
Tau fibril ThT = blocks human tau fibril formation measured by thioflavin T; Potency, µM (top dose mostly 57.4 µM), for inactives: top-dose activity, negative = inhibition, hits mostly inhibitors; AID 1460; recombinant tau K18 P301L (four-repeat tau fragment), heparin-induced fibrillization, ThT fluorescence; 270,000 tested, 2.1% active; further: potency means the concentration at half of the fitted maximal effect; nearly all actives have a fitted effect of over 55% in size
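In this qHTS, human K18 P301L tau is incubated with compound and heparin for 6 hr at 37 C, and Thioflavin T fluorescence then reports fibril load.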
FBPA coupling cs = coupling enzyme interference in Giardia aldolase counter-screen | coupling enzyme system counterscreen, AmpLite Red fluorescence | activity change, negative = inhibition, % at 58.2 µM, hits read low | 290,000 tested, 0.67% active | AID 2472; in the data active means activity change below about -30%
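First, compound is pin-transferred into glyceraldehyde-3-phosphate coupling-enzyme reagent at 57.5 uM final and held 10 min at RT. Next, substrate, coupling system and AmpLite Red are added. After 20 min RT, fluorescence (525/598 nm) is read.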
Sfp inh = inhibitors of Bacillus subtilis Sfp phosphopantetheinyl transferase. Potency, µM, without a hit: largest response in the series, negative = inhibition, usual class: inhibitors. 310,000 tested, 3.5% active. Biochemical Sfp PPTase activity, qHTS;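 further: the enzyme is Sfp with the accession as filed and its product quenches rhodamine fluorescence; potency means the concentration at half of the fitted maximal effect; 0% = enzyme reaction without inhibitor and -100% = no enzyme wells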
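Compounds were incubated with enzyme (final 15 nM) for 15 min at room temperature before substrate addition started the reaction. Fluorescence at 525 nm excitation, 598 nm emission was recorded immediately and after 30 minutes.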
Starred values were filed as active, the others as inactive; ? = inconclusive; · = not tested or not shown; ! = not confirmed by another sample; [ ] = dose if it differs, or a comment. Shown are actives, neighbours in structure and some others; about 5.2% of the full set was active somewhere. Unless noted, the call rests on the fitted dose curve; in most records, active means well fitted curve in the direction sought with a large enough effect; inconclusive means small, poorly fitted or top-dose-only effect, or another doubt; inactive means no such curve, though single readings can be large; an effect the other way counts as inactive or inconclusive. Unless noted, on the % scale 0 is the no-effect control and ±100 the full control effect.

SMILES	Tau FP inhib	Tau fluor cs	Tau fibril ThT	FBPA coupling cs	Sfp inh
O=c1oc2c(CN3CCOCC3)c(O)ccc2c2c1CCCC2	3%	-1%	-5%	0	-1%
COc1ccc(NC(=O)C2CCN(S(=O)(=O)c3ccc4[nH]c(=O)ccc4c3)CC2)cc1Cl	-2%	-11%	3%	·	·
BrC(/C=N/Nc1nc(N2CCOCC2)nc(N2CCOCC2)n1)=C/c1ccccc1	-1%	-12%	?	1	79µM*
Oc1ccc(-c2nc(-c3ccc(O)c(O)c3)cs2)cc1	7%	13µM*[quencher]	3.2µM*	-4	79µM*
CCN1CCN(c2cc(C)c3cc(NC(=O)c4cc(OC)cc(OC)c4)ccc3n2)CC1	10%	16µM*[quencher]	?	1	7%
Cc1cccc(-n2nnc(-c3nc(-c4ccccc4)no3)c2N)c1C	-2%	3%	-3%	·	·
OCc1cc(C(O)CNCCCCCCOCCCCc2ccccc2)ccc1O (stereo not drawn)	-1%	-20%	-10%	-1	56µM*!
O=C(N/N=C/c1ccc(-c2ccccc2[N+](=O)[O-])o1)c1cccnc1	?	-24%	7.1µM*	-12	-6%
O=C1OC2(CCCCC2)CC2=C1C1O[C@](c3ccsc3)(Cc3c1ccc1ccccc31)O2	·	·	·	3	3%
CN(C)c1ncc(CN2CCC(CO)(CCCc3ccccc3)CC2)s1	5%	4%	0%	2	-4%
CC(/C=N\Nc1nnc2c(n1)[nH]c1c(C)cccc12)=C\c1ccco1	12%	?	1.4µM*	0	-5%
O=C(/C=C/c1ccco1)NC(=S)Nc1cccc([N+](=O)[O-])c1	10%	0%	1%	-1	32µM*
COc1cccc(NC(=O)c2ccc(-c3ccc([N+](=O)[O-])cc3)o2)c1	15%	?	?	0	20µM*
O=C(Nc1cccnc1)c1ccccc1NS(=O)(=O)c1ccc(F)cc1	-2%	-8%	-6%	6	-3%
CC(C)c1ccc(/C=C/C(=O)NCc2ccc(S(N)(=O)=O)cc2)cc1	-8%	-10%	-17%	1	21%
Cc1ccc(-n2c3c(cc(C(=O)NCc4ccco4)c2=O)C(=O)CCC3)cc1	-4%	-6%	-4%	-1	1%
CCCc1ccc(OC(=O)c2cccs2)cc1	-13%	-12%	-11%	0	?
CCCn1c(SCC(=O)Nc2ccccc2N2CCCCC2)nc2c1c(=O)n(C)c(=O)n2C	0%	-3%	-4%	1	35µM*
Cc1cccc(-n2ncc(C(=O)NCc3ccccn3)c2C2CCN(C(=O)OC(C)(C)C)CC2)c1	-7%	-16%	-14%	·	·
Cc1nc(N2CCN(C(=O)c3ccco3)CC2)c2c3c(sc2n1)CCCC3	0%	-3%	-18%	1	5%
O=C(CCN1C(=O)/C(=C/c2ccccc2Cl)SC1=S)NNC(=O)c1ccccc1O	·	·	·	4	50µM*
Cn1ncc2c(Nc3ccc(Br)cc3)nc(Nc3ccc(Br)cc3)nc21	10µM*	?	?	-2	12%
CN1CCN(C(=S)NC(=O)c2ccc(S(=O)(=O)N3CCOCC3)cc2)CC1	-2%	7%	2%	1	45µM*
C/C(CC(=O)N1CCCC1)=N\NC(=O)c1cc2ccccc2cc1O	-15%	?	13µM*	-65*	-26%
COc1ccccc1NC(=O)C1CCN(C(=O)c2sc3nc[nH]c(=O)c3c2C)CC1	6%	5%	9%	·	·
COc1ccccc1NC(=O)c1sc2nc3c(c(C(F)(F)F)c2c1N)CN(C(C)=O)CC3	8%	-15%	?	·	·
Cc1cccnc1NC(=S)Nc1ccc(Br)cc1Cl	-7%	-14%	-11%	3	20µM*
COc1cc(N=C2C(=O)N3c4c(cccc42)C(C)=CC3(C)C)cc(OC)c1	-4%	-17%	?	-9	6%
CC(C)OC(=O)c1c(NC(=O)c2ccco2)sc2c1CCCCC2	?	-20%	?	5	32µM*
